# Experimental data published in PubChem BioAssay AID977627 (Broad Institute, 2014).
# Results filed as inconclusive are left out. The source made the active and inactive calls. The rule behind the calls is not given here.
# Experiment: E. coli strain growth, wild-type against H38 humanized mutant – H38 mutant GFP vs wild-type RFP, cherry-pick, dose response (AID 977627)
# Settings: activity: measured here: wild-type RFP strain growth, at 50 µM, stronger effect = lower value
smiles,measurement,value
O=C(COC(=O)c1cccc(O)c1)Nc1ccc(Cl)cc1C(=O)c1ccccc1,activity,-8.13%
same,outcome,inactive
